Sampled rows, rich in hits. Any-hit rate of the full collection: about 2.4%.
Pol iota inh: qHTS for Inhibitors of Polymerase Iota; actives 1% (n = 390,000); DNA polymerase iota (Homo sapiens), Q9UNA4; Potency, µM (doses to about 115 µM), for inactives: top-dose activity, negative = inhibition, hits mostly inhibitors; Pol iota fluorescent replication assay, 10 min
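Fluorescent replication assay read twice, at 0 min and 10 min after adding 50 nM (final) substrate. Enzyme (10 nM) and compounds were first incubated 15 min at room temperature; enzyme-free buffer wells were negative controls.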
Pol kappa inh: qHTS for Inhibitors of Polymerase Kappa. DNA polymerase kappa (Homo sapiens), Q9UBT6. purified Pol kappa, fluorescent DNA synthesis assay, 10 min. Potency, µM (highest dose often 107 µM), inactives show top-dose activity, negative = inhibition, usual class: inhibitors. actives 0.53% (n = 400,000); note: % is set by controls: 0 for no effect and ±100 for the full control effect
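Readout: fluorescence, taken kinetically at 0 and 10 min. Conditions: 10 nM Pol kappa, 15 min RT compound preincubation, 50 nM substrate final. Controls: enzyme-free buffer wells.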
FEN1 inh: qHTS Assay for the Inhibitors of Human Flap endonuclease 1 (FEN1); P39748; Recombinant FEN1 flap cleavage, fluorescence, 15 min; Potency, µM (highest dose often 114 µM), for inactives: top-dose activity change, negative = inhibition, actives largely listed as inhibitors; actives 0.35% (n = 390,000); AID 588795, 2011; note: % is set by controls: 0 for no effect and ±100 for the full control effect; nearly all actives have a fitted effect of over 65% in size
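Enzyme 10 nM, 15 min RT preincubation with compound; start with substrate 50 nM final; reads at 0 and 15 min; qHTS titration, four-parameter Hill fit.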
WRN helicase inh: qHTS for Inhibitors of WRN Helicase; WRN helicase unwinding, fluorescent forked duplex, kinetic; Potency, µM (series often up to 114 µM), without a hit: at the top dose activity change, negative = inhibition, hits mostly inhibitors; actives 0.46% (n = 360,000); AID 651768, 2012; note: % is set by controls: 0 for no effect and ±100 for the full control effect; nearly all actives have a fitted effect of over 55% in size
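WRN at 20 nM final was preincubated with compound for 15 min at room temperature; reaction started with 100 nM forked duplex oligonucleotide carrying fluorophore and quencher plus 2 mM ATP (final). Unwinding followed kinetically by red fluorescence (ex 525/em 598 nm).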
Pol eta inh: qHTS for Inhibitors of Polymerase Eta; actives 1.2% (n = 390,000); DNA polymerase eta (Homo sapiens), Q9Y253; recombinant Pol eta, fluorescent DNA replication assay; Potency, µM (top dose mostly 114 µM), for inactives: at the highest dose activity change, negative = inhibition, hits mostly inhibitors; note: % is set by controls: 0 for no effect and ±100 for the full control effect
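Pol eta at 10 nM preincubated with compounds 15 min at room temperature; reaction started with fluorescent substrate (50 nM final) and read kinetically at 0 and 10 min.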
POLB inh: qHTS Assay for Inhibitors of DNA Polymerase Beta; Pol beta primer extension/strand displacement, fluorescence kinetic; P06746; AID 485314, 2010; actives 1.3% (n = 340,000); Potency, µM (top dose mostly 114 µM), inactives show top-dose activity change, negative = inhibition, most hits filed as inhibitors; note: % is set by controls: 0 for no effect and ±100 for the full control effect
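Homogeneous kinetic assay of primer extension and strand displacement by 10 nM Pol beta, preincubated 15 min at room temperature with compound before 50 nM substrate (final) was added. Read at 0 and 10 min; four-parameter Hill fit.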
* marks the source's active call; other numbers are inactive results; ? = inconclusive; nt = not tested or not shown; [ ] = dose if it differs, or a comment. Calls come from the whole dose curve; as a rule, active = well fitted curve in the direction sought with a large enough effect; inconclusive = small, poorly fitted or top-dose-only effect, or another doubt; inactive = no such curve, though single readings can be large; an effect the other way counts as inactive or inconclusive. Potency is the fitted concentration of half-maximal effect.

SMILES | Pol iota inh | Pol kappa inh | FEN1 inh | WRN helicase inh | Pol eta inh | POLB inh
Cn1cc(/C=C2\SC(=S)N(NC(=O)c3cccc(Cl)c3)C2=O)c2ccccc21 | 20% | 10% | 8% | 20µM* | 14% | 0%
O=C(/C=C/c1ccco1)N1CCC(Cc2ccccc2)CC1 | 40µM* | ? | -8% | ? | ? | ?
COc1ccc(Nc2cc(C)nc(N3CCOCC3)n2)cc1 | 32µM* | -10% | -2% | -8% | 4% | 24%
O=C(CC1CCCC1)NNC(=O)c1ccccc1O | nt | nt | nt | 2% | -3% | nt
CCOc1ccc(NC(=O)CC2Nc3cccc4cccc(c34)NC2=O)cc1 (stereo not given) | 5µM* | ? | ? | nt | 4% | 31%
COc1ccc(NC(=O)CSc2nc(SC)ns2)cc1 | 7% | 1% | -3% | 2% | -10% | 89µM*
COc1ccc(CNc2ccnc(-c3cccc(NS(C)(=O)=O)c3)n2)c(OC)c1 | nt | -6%[60.1 µM] | nt | nt | nt | nt
Cc1cccc(C(=O)NCc2ccco2)c1 | ? | -42% | -2% | -2%[11.6 µM] | ? | 56µM*
CCCC1=Nc2cc(C(=O)NCc3ccccc3)ccc2Sc2ccccc21 | -13% | -12% | -21% | nt | -26% | ?
CC(/C=C1\SC(=S)N(C(C(=O)O)c2ccccc2)C1=O)=C\c1ccccc1 (stereo not given) | ? | ? | -16% | -10%[11.6 µM] | 89µM* | 18%
Cc1ccc(NC(=O)Cn2c(=O)oc3ccccc32)cc1Cl | 92% | -23% | -10% | -20% | 0% | 40µM*
O=C(CSc1nccn1-c1cccc(Cl)c1)Nc1ccc2c(c1)OCO2 | 20% | -9%[60.1 µM] | 20% | nt | -1% | -10%
CC1=C(C(=O)Nc2ccc(CC(=O)NCc3ccccc3C)cc2)SCCO1 | 20% | -2% | 16% | -6% | -15% | 5%
O=C(O)c1ccc(S(=O)(=O)c2ccc([N+](=O)[O-])cc2[N+](=O)[O-])cc1 | 1.1µM* | -23% | -15% | ? | 79µM* | 8%
CC(NS(=O)(=O)c1ccc(Cl)cc1)C(=O)NCc1ccco1 (stereo not given) | 71µM* | -39% | -1% | -9%[57.1 µM] | -9% | ?
Cc1cccc(Cn2ccc(-c3ccc(Cl)cc3)c(C#N)c2=O)c1 | -5% | -2% | -3% | -1% | -15% | -6%
CNC(=O)c1c(O)c2cccc3c2n(c1=O)CCC3 | 111% | -2% | -3% | ? | 10% | 31%
CC[n+]1c(/C=C/N(C)c2ccccc2)n(-c2ccccc2)c2ccc(-c3nc4ccccc4s3)cc21 | 136% | 21µM* | 40µM* | ? | ? | -20%
Nc1nc(NCC2CCCO2)nc(NCC2CCCO2)c1[N+](=O)[O-] (stereo not given) | 5% | 0% | -3% | 9% | -25% | 39%
O=C(Nc1ccccc1)c1ccc2nc(-c3ccco3)c(-c3ccco3)nc2c1 | 40µM* | 45µM* | ? | 40µM* | ? | 20µM*
Oc1ccc(/C=N/N=C/c2ccc(O)cc2)cc1 | 20% | -1% | -16% | 7% | -9% | 0%
COc1ccc(-[n+]2c(C)cc(/C=C3\Sc4ccccc4N3C)cc2C)cc1 | 24% | -5%[60.1 µM] | 22µM* | ? | -19% | 35µM*
CCOC(=O)c1c(C)c(-c2ccccc2)n(CC(=O)NCCc2ccc(C)cc2)c1C | 18% | 10% | 18% | nt | -16% | 4%
COc1ccc(CC(=O)N2CCCc3ccccc32)cc1OC | 89µM* | -13% | 4% | 5% | -5% | -17%
CCN1CCOC(=O)C1CC(=O)Nc1cc(C)cc(C)c1 (stereo not given) | -27% | -2% | -12% | nt | 1% | 76%
SMILES | Pol iota inh | Pol kappa inh | FEN1 inh | WRN helicase inh | Pol eta inh | POLB inh
Cc1cccc(-n2c(C)nnc2SCC(=O)NC(C)c2ccco2)c1 (stereo not given) | ? | -11% | 16% | nt | nt | nt
CCN(C(=O)CCS(=O)(=O)c1cc(Br)cc2c1N(C(=O)C1CC1)CC2)c1cccc(C)c1 | -7% | 0% | -4% | nt | -7% | -18%
O=c1[nH]c2ccc(S(=O)(=O)Nc3ccc(Cl)cc3)cc2o1 | -7% | 2% | -8% | -5% | -11% | 20%
COc1cc(C2Nc3cccc4cccc(c34)N2)ccc1O | 119% | -16% | -8% | -26% | ? | -25%
NC(=O)C(=O)N/N=C/c1c2ccccc2cc2ccccc12 | 22% | -11% | 25µM* | -6%[11.6 µM] | 9% | 1%
COc1cc(OC)c(/C=C/c2cc[n+](C)c3ccccc23)c(OC)c1 | 9% | 1% | ? | nt | nt | nt
COc1ccc(C2Nc3ccccc3C(=O)N2Cc2ccccc2)cc1COc1ccc([N+](=O)[O-])cc1 (stereo not given) | 12% | -6% | 8% | nt | nt | nt
Cn1cnc([N+](=O)[O-])c1SCC(=O)NN | 79µM* | ? | -25% | 0% | -2% | -21%
NC(=O)c1cc(NC(=O)c2cc(Br)c(Br)s2)cc(C(N)=O)c1 | 5% | -22% | ? | -23% | -3% | 40µM*
COc1ccc2c(c1)n([O-])c1c([n+]2=O)CCC1 | ? | -20% | 9% | -14%[57.1 µM] | 22µM* | -3%
O=C(Nc1nc2c(s1)CCCC2)c1ccc(Br)s1 | 79µM* | -6% | -14% | -19% | -9% | -1%
O=C(/C=C/c1ccco1)NCc1ccc(F)cc1 | 47% | -8% | 3% | -2%[57.1 µM] | 4% | 8%
Cc1c(C)c(C)c(/C=C/c2ccnc3ccccc23)c(C)c1C | 106% | -13% | -15% | nt | nt | nt
COc1cc([N+](=O)[O-])ccc1-c1ccc(/C=C2\C(=O)ON=C2c2ccccc2)o1 | ? | -28% | ? | -35%[11.6 µM] | 79µM* | nt
Cc1cc(C)n(Cc2ccc(C(=O)O)cc2)n1 | 2% | -1%[60.1 µM] | -1% | -8% | 0% | 3%
Cn1c(SCc2nc3ccccc3[nH]2)nnc1-c1cccnc1 | 19% | -8% | 6% | 0% | -18% | 12%
COc1cc2sc3cc(NCc4ccc5c(c4)OCO5)ccc3c(=O)c2cc1OC | 0% | -9% | ? | -5% | -12% | nt
Cc1cc(=O)[nH]c(SCC(=O)c2ccccc2)c1C#N | 5% | -9% | -14% | -11% | -14% | -18%

Source: PubChem
